Results filed as inconclusive are left out. Calls of active or inactive are those of the source. Unless noted, calls come from the whole dose curve; as a rule, active = well fitted curve in the direction sought with a large enough effect; inconclusive = small, poorly fitted or top-dose-only effect, or another doubt; inactive = no such curve, though single readings can be large; an effect the other way counts as inactive or inconclusive.

The results in this text go back to PubChem BioAssay (NCATS).

The target of assay [1] is Voltage-gated inwardly rectifying potassium channel KCNH2 (Homo sapiens) (UniProt Q12809). Put plainly: qHTS Assay for Small Molecule Inhibitors of the Human hERG Channel Activity (AID 588834).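 Note: lower thallium flux fluorescence means stronger hERG block; nearly all actives have a fitted effect of over 50% in size.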 Note: potency is the fitted concentration of half-maximal effect. Summed up:
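Homogeneous FluxOR thallium flux assay using hERG-expressing U2OS cells (BacMam). Compound treatment about 10 minutes preceded stimulation; reduced fluorescence taken as channel block.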
For orientation: In qHTS, concentration-response curves come from the screen itself.

The target in assay [2] is Luciferin 4-monooxygenase (Photinus pyralis) (UniProt P08659). Put plainly: Biochemical firefly luciferase enzyme assay for NPC (AID 624030). Note: nearly all actives have a fitted effect of over 70% in size. Note: potency is the fitted concentration of half-maximal effect. Summed up:
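Purified P. pyralis luciferase at 10 nM in 50 mM Tris Acetate (final), luminescence read within 5 minutes of enzyme addition to compounds. Activity normalised to PTC124 versus DMSO; concentration-response curves classed by r2, magnitude and activity.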

Assay [3] is described as follows: S16 Schwann cell viability assay (CellTiter-Glo assay) (AID 624031). Note: series mostly up to about 58 µM; nearly all actives have a fitted effect of over 70% in size. The method in brief: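 This viability control uses native rat S16 Schwann cells grown in DMEM plus 10% FBS. After a 24 h compound treatment at 37 °C, CellTiter-Glo luminescence reports ATP content, scaled against DMSO-treated and cell-free wells.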
For orientation: ATP-based viability assays read luminescence as a measure of living cells.

Assay [4] is described as follows: S16 Schwann cell PMP22 intronic element firefly luciferase assay (AID 624032). Note: nearly all actives have a fitted effect of over 30% in size. Note: potency is the fitted concentration of half-maximal effect. Summed up:
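Rat S16 Schwann cells stably carrying firefly luciferase driven by a PMP22 intronic element, in 10% FBS, treated 24 h at 37 C. ONE-Glo luminescence normalized to PTC124 control and DMSO (0%); curves classed by r2, magnitude and activity.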

Assay [5] can be described thus: S16 Schwann cell PMP22 intronic element beta-lactamase assay (AID 624044; calls by dose curve; note: nearly all actives have a fitted effect of over 15% in size). Summed up:
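Beta-lactamase reporter under a PMP22 intronic regulatory element in stable S16 rat Schwann cells; 24 h compound exposure. 460 nm blue signal normalized between DMSO (0%) and potassium clavulanate, with 535 nm FRET tracking viability; curves classed by r2 and response.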

Assay [6] concerns the target Glutaminase kidney isoform, mitochondrial (Homo sapiens) (UniProt O94925). Put plainly: qHTS for Inhibitors of Glutaminase (GLS): LOPAC Validation (AID 624146).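 Note: glutamate product detected by oxidase and peroxidase coupled Amplex red fluorescence gain; series mostly up to about 46 µM; nearly all actives have a fitted effect of over 60% in size.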 Summed up:
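Glutamate formation by hKGA was monitored fluorometrically using coupled glutamate oxidase, HRP and Amplex Red. Substrate was added as 1 mM L-glutamine solution; incubation was 30 min at RT after an initial read.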

Assay [7] can be described thus: qHTS of Trypanosoma Brucei Inhibitors: LOPAC Validation (AID 624147). Summed up: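 Screened from lowest to highest concentration, compounds were pinned into TbPYK/substrate mixtures, and ADP (130 uM final) was added. Plates sat at room temperature for 45 min prior to Kinase-Glo Plus detection by luminescence.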
In assay [8] the target is Glucagon-like peptide 1 receptor (Homo sapiens) (UniProt P43220). Put plainly: qHTS of GLP-1 Receptor Agonists: LOPAC Validation (AID 624148).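 Note: higher luminescence signal means agonism.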 Summed up: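 HEK293 cells stably co-expressing GLP-1R and a cAMP-responsive luciferase reporter, plated 12 hours before compound, then incubated 4-6 hr at 37 deg C. Luminescence read 12 min after detection reagent.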
Chain of Glucagon-like peptide 1 receptor (Homo sapiens) (P43220 whole entry, looked up): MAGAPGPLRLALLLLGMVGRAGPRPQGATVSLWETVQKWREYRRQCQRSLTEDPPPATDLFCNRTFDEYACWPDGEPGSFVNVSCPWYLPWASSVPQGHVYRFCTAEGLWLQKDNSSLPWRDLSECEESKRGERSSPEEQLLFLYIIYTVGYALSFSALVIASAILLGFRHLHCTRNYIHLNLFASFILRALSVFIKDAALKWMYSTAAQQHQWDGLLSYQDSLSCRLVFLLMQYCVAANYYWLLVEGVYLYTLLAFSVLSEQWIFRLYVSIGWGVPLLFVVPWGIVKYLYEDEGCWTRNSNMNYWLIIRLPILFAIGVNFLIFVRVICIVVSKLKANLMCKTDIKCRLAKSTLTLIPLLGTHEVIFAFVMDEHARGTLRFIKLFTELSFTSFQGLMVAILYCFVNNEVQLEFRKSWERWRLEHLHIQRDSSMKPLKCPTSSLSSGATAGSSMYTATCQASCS
Assay [9] in a line: qHTS of Nrf2 Activators: LOPAC Validation (AID 624149). The method in brief: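 AREc32_Fluc cells, 1000/well, OPTI-MEM + 5% FBS, o/n 37 deg C 5% CO2; compound pin-transfer, 24 hr 37 deg C; Steady-Glo 30 min RT, luminescence read.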
The nature of assay [10]: HTS Assay for Allosteric Antagonists of the Human D2 Dopamine Receptor: Hit Validation in HTRF (AID 624455). The method in brief: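 HTRF read-out; cells stably expressing D1 receptor; hits scored for inhibition of D1-mediated response. Primary screen: calcium flux, force-coupled inducible Hek293 Trex D2 line, antagonism vs EC80 dopamine.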
A general note: TR-FRET usually uses a lanthanide donor and a delayed reading to cut background.

Chain of Voltage-gated inwardly rectifying potassium channel KCNH2 (Homo sapiens) (Q12809 whole entry, looked up): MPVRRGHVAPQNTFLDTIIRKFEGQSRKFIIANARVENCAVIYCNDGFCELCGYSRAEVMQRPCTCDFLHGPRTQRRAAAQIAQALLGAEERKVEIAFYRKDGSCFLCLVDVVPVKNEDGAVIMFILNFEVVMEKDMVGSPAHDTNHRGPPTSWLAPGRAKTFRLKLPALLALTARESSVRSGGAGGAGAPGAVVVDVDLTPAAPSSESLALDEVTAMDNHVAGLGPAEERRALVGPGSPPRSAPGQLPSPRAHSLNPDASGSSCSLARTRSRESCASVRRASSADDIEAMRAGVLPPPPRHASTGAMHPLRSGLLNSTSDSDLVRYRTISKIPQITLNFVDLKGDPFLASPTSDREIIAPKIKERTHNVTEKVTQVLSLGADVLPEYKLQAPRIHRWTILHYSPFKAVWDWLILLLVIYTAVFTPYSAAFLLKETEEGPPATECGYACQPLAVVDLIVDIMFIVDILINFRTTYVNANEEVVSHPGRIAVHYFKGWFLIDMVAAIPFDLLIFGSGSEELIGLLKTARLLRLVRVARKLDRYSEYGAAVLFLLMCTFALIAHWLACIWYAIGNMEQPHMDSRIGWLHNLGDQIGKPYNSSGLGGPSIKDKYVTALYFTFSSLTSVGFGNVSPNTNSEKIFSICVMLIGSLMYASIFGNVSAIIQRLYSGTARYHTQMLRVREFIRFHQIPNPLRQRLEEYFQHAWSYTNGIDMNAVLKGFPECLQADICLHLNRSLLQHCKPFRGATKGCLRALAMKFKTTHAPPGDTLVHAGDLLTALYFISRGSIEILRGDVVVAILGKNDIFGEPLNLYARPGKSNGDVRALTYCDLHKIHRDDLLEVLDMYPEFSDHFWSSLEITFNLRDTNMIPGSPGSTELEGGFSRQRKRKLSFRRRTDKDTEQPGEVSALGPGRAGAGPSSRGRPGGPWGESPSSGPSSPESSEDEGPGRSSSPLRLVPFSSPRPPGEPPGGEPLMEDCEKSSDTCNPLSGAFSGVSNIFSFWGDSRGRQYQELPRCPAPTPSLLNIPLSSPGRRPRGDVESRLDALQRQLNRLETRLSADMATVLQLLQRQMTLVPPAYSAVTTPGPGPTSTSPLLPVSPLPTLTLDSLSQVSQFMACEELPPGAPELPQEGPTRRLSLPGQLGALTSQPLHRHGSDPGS
Chain of Luciferin 4-monooxygenase (Photinus pyralis) (P08659 whole entry, looked up): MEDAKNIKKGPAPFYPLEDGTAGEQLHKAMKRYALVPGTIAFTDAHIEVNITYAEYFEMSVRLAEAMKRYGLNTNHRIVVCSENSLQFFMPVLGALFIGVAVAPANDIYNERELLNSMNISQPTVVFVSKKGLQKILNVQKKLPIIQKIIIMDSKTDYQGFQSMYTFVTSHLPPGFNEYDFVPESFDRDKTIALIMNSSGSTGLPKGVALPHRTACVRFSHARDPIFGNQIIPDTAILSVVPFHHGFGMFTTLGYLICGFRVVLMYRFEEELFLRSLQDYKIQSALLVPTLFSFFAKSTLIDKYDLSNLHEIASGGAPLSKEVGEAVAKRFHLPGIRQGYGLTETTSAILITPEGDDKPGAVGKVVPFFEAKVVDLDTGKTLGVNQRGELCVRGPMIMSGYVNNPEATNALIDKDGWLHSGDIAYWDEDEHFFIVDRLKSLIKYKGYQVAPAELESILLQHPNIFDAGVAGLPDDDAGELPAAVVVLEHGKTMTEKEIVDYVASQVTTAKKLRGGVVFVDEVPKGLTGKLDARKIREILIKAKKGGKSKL
Chain of Glutaminase kidney isoform, mitochondrial (Homo sapiens) (O94925 whole entry, looked up, canonical isoform): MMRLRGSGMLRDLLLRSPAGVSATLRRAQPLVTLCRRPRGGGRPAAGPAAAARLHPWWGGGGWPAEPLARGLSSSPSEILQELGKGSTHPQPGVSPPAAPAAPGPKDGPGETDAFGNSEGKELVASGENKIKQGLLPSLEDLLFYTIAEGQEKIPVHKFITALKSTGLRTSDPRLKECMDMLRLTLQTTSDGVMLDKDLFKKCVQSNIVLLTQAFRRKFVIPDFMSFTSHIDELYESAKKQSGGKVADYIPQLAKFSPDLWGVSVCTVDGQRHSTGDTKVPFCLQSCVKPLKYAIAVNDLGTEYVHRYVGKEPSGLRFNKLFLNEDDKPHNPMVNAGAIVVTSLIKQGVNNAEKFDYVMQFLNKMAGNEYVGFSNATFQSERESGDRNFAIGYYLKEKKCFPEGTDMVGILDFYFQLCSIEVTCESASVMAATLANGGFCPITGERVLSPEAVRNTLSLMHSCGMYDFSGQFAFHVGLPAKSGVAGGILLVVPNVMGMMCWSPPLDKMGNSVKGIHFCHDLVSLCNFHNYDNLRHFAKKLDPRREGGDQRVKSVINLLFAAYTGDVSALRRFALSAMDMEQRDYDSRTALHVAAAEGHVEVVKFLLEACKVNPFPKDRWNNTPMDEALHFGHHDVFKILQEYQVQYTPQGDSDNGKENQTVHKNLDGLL

Turning to `Nc1nc2c(ncn2CCC(CO)CO)c(=O)[nH]1`, the Potency entry in assay [1], in assay [2], in assay [3] and in [4] was “inactive” each time.
In the case of `COc1cc2[nH]c(=O)[nH]c(=O)c2cc1OC`, the Potency entry in assay [1], in assay [2], in [3] and in [4] was “inactive” throughout.
In the case of `O=C(O)c1ccccc1-c1ccc(C(F)(F)F)cc1`, the Potency result in assay [1], in assay [2], in [3] and in assay [4] was “inactive” in each case.
With `CC(=O)CCC(=O)O`, the Potency entry in [1], in assay [2], in assay [3] and in [4] was “inactive” in each case.
In the case of `O=c1cc[nH]c(=O)[nH]1`, the Potency entry in assay [1], in assay [2], in assay [3] and in assay [4] was “inactive” each time.
Consider `NC(=O)NC(=O)Cc1ccccc1`, for which the Potency entry in [1], in assay [2], in assay [3] and in [4] was “inactive” in each case.
Take `C[C@H]1O[C@@H](n2cc(F)c(=O)[nH]c2=O)[C@H](O)[C@@H]1O`: the Potency entry in assay [1], in assay [2], in assay [3] and in [4] was “inactive” each time.
For `CCC(=O)Nc1ccc(O)cc1`, the Potency result in [1], in assay [2], in assay [3] and in [4] was “inactive” in each case.
As for `Cc1c(Cl)cccc1Nc1ccccc1C(=O)O`, the Potency entry in [1], in [3] and in [4] was “inactive” in each case. Moreover, the Potency in assay [2] is 32.2 µM (active).
As for `C[C@@H]1CN(c2c(F)c(F)c3c(=O)c(C(=O)O)cn(C4CC4)c3c2F)C[C@H](C)N1`, the Potency entry in assay [1], in [2], in assay [3] and in assay [4] was “inactive” each time.
Regarding `NC(CSCC(=O)O)C(=O)O` (configuration not stated), the Potency result in assay [1], in assay [2], in assay [3] and in assay [4] was “inactive” throughout.
`O=C1OC(OC(=O)c2cccnc2Nc2cccc(C(F)(F)F)c2)c2ccccc21` (configuration not stated): the Potency result in assay [1], in [2] and in assay [3] was “inactive” throughout. Further, the Potency in assay [4] is 7.21 µM (active).
As for `CCOC(=O)[C@H](CCc1ccccc1)N[C@@H](C)C(=O)N1C(=O)N(C)C[C@H]1C(=O)O`, the Potency entry in assay [1], in [2], in assay [3] and in [4] was “inactive” each time.
As to `CCn1cc(C(=O)O)c(=O)c2cnc(N3CCNCC3)nc21`, the Potency entry in [1], in assay [2] and in assay [3] was “inactive” each time. In addition, the Potency in [4] is 7.75 µM (active).
With `CC1(C)CO[C@@H](CC(=O)O)CN1`, the Potency entry in assay [1], in [2], in assay [3] and in assay [4] was “inactive” in each case.
As for `O=C(O)CN1C(=O)c2cccc3cccc(c23)C1=O`, the Potency entry in assay [1], in assay [2], in assay [3] and in assay [4] was “inactive” each time.
As for `Nc1ccc(S(=O)(=O)Nc2ccc(Cl)nn2)cc1`, the Potency result in [1], in [2], in assay [3] and in assay [4] was “inactive” throughout.
Turning to `Cc1cccc(C)c1NC(=O)CN(CC(=O)O)CC(=O)O`, the Potency result in assay [1], in assay [2], in assay [3] and in assay [4] was “inactive” each time.
For `N[C@@H](CSCCCO)C(=O)O`, the Potency result in assay [1], in assay [2], in assay [3] and in assay [4] was “inactive” throughout.
With `Cc1ncc(COP(=O)(O)O)c(C=O)c1O`, the Potency result in [1], in assay [2], in assay [3] and in assay [4] was “inactive” in each case.
Take `O=C1NS(=O)(=O)c2ccccc21`: the Potency entry in assay [1], in assay [2], in assay [3] and in assay [4] was “inactive” throughout.
Turning to `Nc1ccc(S(=O)(=O)NC(=O)c2ccccc2)cc1`, the Potency entry in assay [1], in assay [2], in [3] and in [4] was “inactive” in each case.
Regarding `CCCOC(=O)c1ccccc1`, the Potency result in assay [1], in [2], in [3] and in [4] was “inactive” in each case.
As to `Cc1cc2c(cc1S(N)(=O)=O)S(=O)(=O)CCC2`, the Potency entry in assay [1], in [2], in assay [3], in assay [4] and in assay [5] was “inactive” in each case.
Regarding `O=C(CCCN1CCN(c2ccccn2)CC1)c1ccc(F)cc1`, in [1], the Potency was 5.01 µM (active). Further, the Potency entry in [2], in [3] and in assay [4] was “inactive” in each case.
Consider `NCC(=O)CCC(=O)O`, for which the Potency result in assay [1], in assay [2], in assay [3] and in assay [4] was “inactive” in each case.
As for `O=C(O)COc1nn(Cc2ccccc2)c2ccccc12`, the Potency entry in assay [1], in assay [2], in [3] and in assay [4] was “inactive” each time.
Consider `CC(=O)Nc1ccc(/C=N/NC(N)=S)cc1`, for which the Potency entry in assay [1], in assay [2], in [3] and in assay [4] was “inactive” throughout.
Turning to `CC(=O)c1ccc2c(c1)N(CCCN(C)C)c1ccccc1S2`, the Potency in [1] is 4.47 µM (active). Further, the Potency entry in assay [2], in assay [3] and in assay [4] was “inactive” throughout.
For `CCCCc1ncc(/C=C(\Cc2cccs2)C(=O)O)n1Cc1ccc(C(=O)O)cc1`, the Potency result in [1], in assay [2], in assay [3] and in assay [4] was “inactive” in each case.
In the case of `CC(C)(C)C(=O)NCCCC(=O)O`, the Potency entry in assay [1], in [2], in assay [3] and in [4] was “inactive” each time.
As to `O=C1NC(=O)[C@@]2(CCOc3ccc(F)cc32)N1`, the Potency entry in assay [1], in assay [2], in [3] and in assay [4] was “inactive” throughout.
For `O=C(O)[C@@H]1CSCN1`, the Potency entry in [1], in assay [2], in [3], in assay [4] and in assay [5] was “inactive” each time.
For the molecule `COc1cc(C)c(Cc2cnc(N)nc2N)cc1OC`, the Potency entry in [1], in assay [2] and in assay [4] was “inactive” in each case.
Regarding `C#CCN(C)Cc1ccccc1`, the Potency result in assay [1], in assay [2], in assay [3], in [4] and in assay [6] was “inactive” each time. Besides, the molecule was called inactive in [7], in [8], in assay [9] and in assay [10].
On to `CC(C)C(=O)c1c(C(C)C)nn2ccccc12`, for which the Potency result in assay [1], in assay [2] and in [6] was “inactive” throughout. Also, the outcome in [7], in assay [8], in assay [9] and in [10] was inactive.
With `CCOc1ccc2ccccc2c1C(=O)N[C@@H]1C(=O)N2[C@@H]1SC(C)(C)[C@@H]2C(=O)O`, the Potency entry in [1], in assay [2], in [3] and in [5] was “inactive” in each case.
As to `CC[C@@]1(c2ccccc2)NC(=O)N(C)C1=O`, the Potency result in [1], in [2], in assay [3], in assay [4] and in [5] was “inactive” in each case.
